GC-B act = human GC-B receptor activators, primary screen, HEK293 GC-B cells, cGMP TR-FRET, EC30 CNP. 370,000 compounds, 0.11% hits. Atrial natriuretic peptide receptor 2 (Homo sapiens), P20594. 0% at EC30 CNP, 100% saturating CNP. activation, % at 10 µM. AID 1920062, 2024;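 active means activation at 10 µM reaching about 35% in either raw or pattern-adjusted values, limit read from the data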
NPR1 activator = GC-A stimulated cGMP production enhancers – HEK293 GC-A cells, cGMP TR-FRET, EC30 ANP, primary screen | 370,000 compounds, 0.14% hits | 0% at EC30 ANP, 100% saturating ANP | activation, % at 10 µM | AID 1671463, 2021; in the data active means activation above about 40%
Target sequence (P16066 whole entry, looked up): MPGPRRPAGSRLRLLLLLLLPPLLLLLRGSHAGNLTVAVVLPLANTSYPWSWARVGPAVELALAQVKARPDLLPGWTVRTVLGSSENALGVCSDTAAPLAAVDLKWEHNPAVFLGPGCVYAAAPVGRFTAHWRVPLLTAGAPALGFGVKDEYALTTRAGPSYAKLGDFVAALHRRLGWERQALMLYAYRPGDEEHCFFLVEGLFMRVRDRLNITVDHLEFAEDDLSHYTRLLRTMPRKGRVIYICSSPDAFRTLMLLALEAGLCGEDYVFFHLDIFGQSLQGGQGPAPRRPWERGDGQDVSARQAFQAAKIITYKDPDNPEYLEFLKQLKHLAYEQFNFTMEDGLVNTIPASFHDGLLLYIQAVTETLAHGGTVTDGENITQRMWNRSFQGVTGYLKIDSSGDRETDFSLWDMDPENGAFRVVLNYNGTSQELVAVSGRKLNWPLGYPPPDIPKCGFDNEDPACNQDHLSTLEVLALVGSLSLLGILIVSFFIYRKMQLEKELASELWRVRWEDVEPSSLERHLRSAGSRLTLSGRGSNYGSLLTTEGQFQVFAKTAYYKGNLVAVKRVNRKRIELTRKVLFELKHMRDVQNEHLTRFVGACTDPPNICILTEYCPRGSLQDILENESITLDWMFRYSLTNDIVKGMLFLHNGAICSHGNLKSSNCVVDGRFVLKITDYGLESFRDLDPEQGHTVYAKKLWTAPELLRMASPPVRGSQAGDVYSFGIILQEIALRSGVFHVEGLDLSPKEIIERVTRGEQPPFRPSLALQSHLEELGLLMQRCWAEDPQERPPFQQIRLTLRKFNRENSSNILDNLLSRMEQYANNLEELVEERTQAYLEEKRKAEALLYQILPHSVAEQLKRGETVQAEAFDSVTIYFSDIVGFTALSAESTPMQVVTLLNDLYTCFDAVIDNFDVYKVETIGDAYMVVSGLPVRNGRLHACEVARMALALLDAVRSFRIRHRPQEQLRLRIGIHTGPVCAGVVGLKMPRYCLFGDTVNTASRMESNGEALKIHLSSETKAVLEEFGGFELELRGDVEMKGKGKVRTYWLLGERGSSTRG
proKLK7 act = proKLK7 zymogen activators, primary screen, biochemical, fluorescence intensity. Kallikrein-7 (Homo sapiens), P49862. purified proKLK7, EDANS-DABCYL substrate fluorescence; 100% is mature enzyme control, 0% vehicle. activation, % at 7 µM. 370,000 compounds, 0.9% hits. AID 652039, 2013;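 active means activation above the mean of all tested compounds plus 3 SD, computed per campaign excluding outliers beyond control limits, cut at about 13% in these data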
HIF activator = HIF pathway transcriptional activators, primary screen, cell-based, U2OS HRE-luciferase, luminescence; U2OS HRE-luciferase reporter; normalized: DMSO 0%, desferrioxamine 100%; activation, % at 7.5 µM (by protocol); 300,000 compounds, 0.32% hits; AID 1910, 2009;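 active means mean activation of at least 10% of the iron chelator positive control signal, with at least half of replicates also reaching 10%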
KLK7 act conf = proKLK7 zymogen activators, confirmation, biochemical, fluorescence intensity, triplicate | shares compounds with proKLK7 act | purified proKLK7, EDANS-DABCYL substrate fluorescence; scaled: vehicle 0, mature enzyme 100 | activation, % at 7 µM | 3,200 compounds, 68% hits;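 active means activation, as change over the incubation, above the mean of all tested compounds plus 3 SD, cut at about 13% in these data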
EDANS interfere = EDANS-DABCYL substrate optical interference, artefact control for kallikrein-7 zymogen activator project, biochemical, fluorescence intensity, high throughput | shares compounds with proKLK7 act | 3,200 compounds, 80% hits | no enzyme, 4 h; solvent 0%, active enzyme control 100% | activation, % at 7 µM | AID 686952, 2013;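 active means activation above the all-compound mean plus 3 SD, ignoring values outside control-based bounds, cut at about 4.8% in these data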;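 further: value is the 4 h activation minus the activation read at time zero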
Numbers without * were called inactive; x = not tested or not shown. Shown are actives, neighbours in structure and some others; about 1.3% of the full set was active somewhere.

SMILES	GC-B act	NPR1 activator	proKLK7 act	HIF activator	KLK7 act conf	EDANS interfere
CC(C)CCNC(=O)c1cnn2c(C(F)(F)F)cc(-c3ccco3)nc12	2	3	-1	0	x	x
COc1ccc(C(C(=O)N(C)C2CCCC2)N(Cc2ccc(F)cc2)C(=O)c2csc(-c3ccccc3)n2)cc1OC (stereo not given)	-8	-2	0	x	x	x
CC(C)(C)[C@@H]1/C(=C/C2CC2)N2C(=O)C[C@@H](c3ccccc3)N=C2N1Cc1ccc2c(c1)OCO2	-11	-5	x	x	x	x
CCc1cc(=O)oc2cc(C)cc(OCC(C)=O)c12	1	-2	13*	0	12	17*
COC(=O)[C@]12C[C@H](CC(=O)NCc3ccc(OC)c(OC)c3)C(=O)N(CCc3ccc(OC)c(OC)c3)C1=C[C@H](C(C)C)O[C@@H]2C1CC1	7	6	0	x	x	x
Cc1ccc(C(=O)Oc2ccc3ccc(=O)oc3c2)cc1	4	2	41*	2	111*	107*
Cc1cc(=O)oc2c(CN3CC(C)OC(C)C3)c(O)c(Cl)cc12 (stereo not given)	1	4	149*	0	67*	74*
CCOC(=O)[C@]12CCCC3=C1N(CCC3)C(=O)[C@@H](CC(=O)NCCCCc1ccccc1)C2	-3	5	1	x	x	x
COc1cc2c(cc1OC)C(=O)CC(C)S2 (stereo not given)	3	5	14*	0	32*	26*
O=C(CSc1nnc(-c2ccccn2)n1-c1ccc(Cl)cc1)Nc1ccc2c(c1)OCCO2	-2	-2	0	x	x	x
CC1CN(Cc2cc(=O)oc3cc(O)c(Cl)cc23)CC(C)O1 (stereo not given)	1	2	87*	0	73*	70*
CC(C)[C@H](NC(=O)OCc1ccccc1)C(=O)N[C@@H](Cc1ccccc1)C1(O)CN(C)C(C(=O)NCc2ccccn2)CO1 (stereo not given in full)	1	0	x	x	x	x
O=C(N1CCOCC1)N1CC[C@H]2[C@H](CCCN2Cc2cc(F)cc(F)c2)C1	-1	0	0	x	x	x
CCc1cc2c(COC(=O)c3cc(S(=O)(=O)N4CCOCC4)ccc3F)cc(=O)oc2cc1O	22	12	113*	x	446*	456*
O=C(NN1CCOCC1)c1cc(-c2ccccc2)nc2ccccc12	1	-6	-1	-1	x	x
CCN1C(=O)c2cccc3c(S(=O)(=O)N4CCNCC4)ccc1c23	-1	1	171*	x	57*	68*
Cc1c(C)c2ccc(O)c(CN3CCN(C)CC3)c2oc1=O	3	0	63*	2	70*	65*
O=C(NN1CCOCC1)c1cc(-c2cccs2)nc2ccccc12	6	0	37*	0	33*	36*
Cc1c(O)c(CN2CCCCC2)cc2c1oc(=O)c1ccccc12	-3	5	0	0	x	x
COc1ccc(-c2cc(-c3nnc4sc(-c5cccs5)nn34)[nH]n2)cc1	-8	7	0	x	x	x
Cc1cc(=O)oc2c(CN(C)Cc3ccccc3)c(O)ccc12	-2	4	75*	-1	72*	78*
C=CCN(c1ccccc1)S(=O)(=O)c1cccc(C(=O)Oc2ccc3c(C)cc(=O)oc3c2)c1	2	6	42*	-2	405*	422*
CCOC(=O)CCc1c(C)c2ccc(OCC(=O)OC(C)C)cc2oc1=O	4	1	3	0	x	x
O=C(COc1c(Cl)cc(Cl)cc1Cl)N/N=C/c1ccc[nH]1	-9	2	x	x	x	x
Cc1cc(N2CCN(C)CC2)nc2ccc(NC(=S)N3CCN(c4ccc(Cl)cc4)CC3)cc12	-1	5	15*	0	2	3
SMILES	GC-B act	NPR1 activator	proKLK7 act	HIF activator	KLK7 act conf	EDANS interfere
CCc1cc(=O)oc2c3c(cc(OCC(=O)N[C@H](C(=O)O)[C@H](C)CC)c12)OC(C)(C)CC3	4	2	48*	1	49*	49*
COc1ccc(C2c3[nH]c4ccccc4c3CCN2CCCn2cccn2)c(C)c1C (stereo not given)	-8	-25	27*	0	19*	20*
O=C1Nc2ccc(S(=O)(=O)NCC3CCCO3)c3cccc1c23 (stereo not given)	-2	-2	48*	x	66*	74*
CCOC(=O)c1c2ccc(OCC(=O)NN)cc2n2ccccc12	-9	5	49*	1	-27	-33
O=C(N=c1ccn(-c2nc3ccccc3nc2NS(=O)(=O)c2ccccc2)cc1)c1ccccc1Cl	-9	2	2	0	x	x
O=c1[nH]c2cc3c(cc2cc1C(c1nnnn1CC1CCCO1)N1CCCCCC1)OCO3 (stereo not given)	x	x	x	0	x	x
CCn1c(COc2ccc(C)cc2)nnc1SCC(=O)c1ccc(-c2ccccc2)cc1	1	-5	1	x	x	x
CC(=O)Nc1ncnc2c1c(-c1ccc(Cl)cc1)nn2C(C)(C)C	1	-2	13*	0	1	0
CC[C@]12c3[nH]c4cc(-c5ccco5)ccc4c3CCN1C(=O)[C@@H](CC(=O)NCCCn1ccnc1)C[C@@H]2C(=O)N1CCN(C(=O)c2ccco2)CC1	-3	4	97*	x	131*	130*
Cc1ccc(C=Nc2ccccc2C(N)=O)s1	0	-2	17*	0	12	14*
Nc1nc2ncccc2cc1C(=O)NC1CC1	1	1	25*	x	28*	27*
COc1ccccc1N1C(=O)c2ccccc2NC1c1ccncc1 (stereo not given)	-3	-3	6	0	x	x
CCCNC(=O)C[C@H]1CC[C@H]2[C@@H](COc3ccc(NC(=O)Nc4ccc(C#N)cc4)cc3C(=O)N2C)O1	4	4	0	x	x	x
CCCC(=O)Nc1ccc(-c2cn3cccnc3n2)cc1	-1	6	58*	3	67*	63*
O=C(CCc1ccccc1)N[C@H]1[C@@H](OC(=O)c2ccco2)CCC[C@@]12C(=O)N(Cc1ccccc1)c1ccccc12	-1	-2	0	x	x	x
C#CCCN([C@@H](CC(C)C)C(=O)OC)S(=O)(=O)c1ccc(F)cc1Br	-2	-8	0	x	x	x
